{"source": "PubChem BioAssay AID1634", "about": "(National Center for Advancing Translational Sciences (NCATS), 2009)", "note": "Hit rate of the full screen: of about 260,000 compounds, about 150 (0.058%) were called active. Shown is part of a subset that was picked to be rich in actives. Values without a mark were called inactive. Calls follow the shape of the dose curve; as a rule, active = well fitted inhibition curve with a large enough effect; inconclusive = small, poorly fitted or top-dose-only effect; inactive = no such curve, though single readings can be large or run the other way. Potency is read from the fitted curve at half-maximal effect.", "data": [{"biological_target": "Pyruvate kinase PKM (Homo sapiens) (UniProt P14618)", "sequence (P14618 whole entry, looked up, canonical isoform)": "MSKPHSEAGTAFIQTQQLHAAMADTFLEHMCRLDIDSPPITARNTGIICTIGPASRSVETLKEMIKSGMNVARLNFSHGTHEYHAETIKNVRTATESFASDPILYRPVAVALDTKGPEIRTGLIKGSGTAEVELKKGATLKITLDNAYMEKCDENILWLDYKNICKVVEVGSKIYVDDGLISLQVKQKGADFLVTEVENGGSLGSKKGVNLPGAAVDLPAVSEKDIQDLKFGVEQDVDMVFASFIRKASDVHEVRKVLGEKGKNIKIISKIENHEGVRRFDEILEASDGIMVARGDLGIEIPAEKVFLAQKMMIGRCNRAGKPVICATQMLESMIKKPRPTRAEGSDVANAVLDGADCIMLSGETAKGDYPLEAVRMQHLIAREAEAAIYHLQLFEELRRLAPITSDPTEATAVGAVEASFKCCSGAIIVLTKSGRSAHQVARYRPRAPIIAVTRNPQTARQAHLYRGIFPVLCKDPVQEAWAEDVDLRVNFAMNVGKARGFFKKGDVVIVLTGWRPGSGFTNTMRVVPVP", "assay": "qHTS Assay for Inhibitors of Human Muscle isoform 2 Pyruvate Kinase; also: nearly all actives have a fitted effect of over 60% in size", "conditions": "purified PKM2, ATP generation, Kinase-Glo luminescence; series mostly up to 57.5 µM; activity change, negative = inhibition: at the top concentration", "description": "NIH Chemical Genomics Center [NCGC] Matthew G. Vander Heiden, M.D., Ph.D. [Harvard Medical School, 77 Avenue Louis Pasteur, Boston, MA 02115] […] ATP generation was detected in a coupled reaction by luciferase-mediated luminescence, an ATP-dependent process. […] The enzyme was assayed at an intermediate level of activity to screen for both inhibitors and activators.\nNCGC Assay Protocol Summary: Three uL of substrate mix (at r.t.) in assay buffer (50 mM Imidazole pH7.2, 50 mM KCl, 7 mM MgCl2, 0.01% Tween 20, 0.05% BSA) was dispensed into white solid bottom 1,536 well microtiter plates so that the final concentrations of substrates in the assay were 0.1 mM ADP and 0.5 mM PEP. 23 nL of compound were delivered by a pin tool and 1 uL of enzyme mix in assay buffer (4 degree Celsius) was added. Plates were incubated at room temperature for 1 hour. Two uL of detection mix (Kinase-Glo, Promega; at 4 degree Celsius protected from light) was added and luminescence read by a ViewLux (Perkin Elmer) at 5 second exposure/plate. Data were normalized to the uninhibited and AC100 inhibition (no enzyme). To monitor activation, the first column contained a titration of the activator, NCGC00031955-01 (16-point 1:2 dilutions in duplicate starting at 57 uM) and the first 16 rows of column 4 contained 57 uM of NCGC00031955-01.", "units": {"activity change, negative = inhibition": "%"}, "values": [{"compound": "O=c1ccc2cc(S(=O)(=O)Nc3ccccc3F)ccc2o1", "activity change, negative = inhibition": 33.2}, {"compound": "CCn1c(NCCc2ccc(OC)c(OC)c2)nc2c1c(=O)n(C)c(=O)n2C", "activity change, negative = inhibition": 64.1}, {"compound": "COC(=O)c1cc2c(N)c(C(=O)c3ccc(Cl)cc3)sc2nc1C(OC)OC", "activity change, negative = inhibition": -1.08}, {"compound": "Brc1c(CSc2nncc3ccccc23)nc2ccccn12", "activity change, negative = inhibition": 60.8}, {"compound": "Cc1cc(C)c(S(=O)(=O)N2C=CC(C(F)(F)F)=NCC2)c(C)c1", "activity change, negative = inhibition": 41.1}, {"compound": "O=c1[nH]c2ccccc2n2c(-c3ccccc3)nnc12", "Potency": "25.1 µM (active)"}, {"compound": "COc1cc2c(cc1O)[C@H](Cc1ccc(Oc3cc(C[C@@H]4NCCc5cc(OC)c(O)cc54)ccc3O)cc1)NCC2", "activity change, negative = inhibition": 46.7}, {"compound": "CCCc1nc(N2CCN(C)CC2)c2sc(=S)n(-c3ccccc3)c2n1", "activity change, negative = inhibition": 39.2}, {"compound": "Cc1cccc(C)c1NC1=NC(=S)N(c2ccc(N(C)C)cc2)C1(C)C", "activity change, negative = inhibition": -8.9}, {"compound": "COc1ccc(C(=O)NC(=S)Nc2ccc(Cl)cn2)cc1OC", "activity change, negative = inhibition": 71.8}, {"compound": "CC(=O)Nc1cccc(OCC(=O)/C=C2\\N(C)c3ccccc3C2(C)C)c1", "activity change, negative = inhibition": 30.3}, {"compound": "O=C(COc1ccccc1[N+](=O)[O-])N/N=C/c1ccc[nH]1", "activity change, negative = inhibition": 40.2}, {"compound": "Cc1ccc(C)c(S(=O)(=O)Nc2cccc(-n3cnnn3)c2)c1", "activity change, negative = inhibition": 64.8}, {"compound": "O=C(COC(=O)CCC(=O)c1cccs1)NCc1ccco1", "activity change, negative = inhibition": 33.7}, {"compound": "Cn1c(=O)n(C)c2cc(NS(=O)(=O)c3ccc(F)cc3)ccc21", "activity change, negative = inhibition": 39}, {"compound": "O=[N+]([O-])c1ccccc1Nc1ccc(O)cc1", "activity change, negative = inhibition": 41.2}, {"compound": "Cc1ccc(NS(=O)(=O)c2cc3c(cc2C)NC(=O)CO3)cc1", "activity change, negative = inhibition": 80.8}, {"compound": "CC1=C(C)CC2C(=O)N(c3cccc4ccccc34)C(=O)C2C1", "note": "(stereo not given)", "activity change, negative = inhibition": 33.7}, {"compound": "O=C(CSc1ccc(-c2ccco2)nn1)Nc1cccc(F)c1", "activity change, negative = inhibition": 31}, {"compound": "CN(C)S(=O)(=O)c1cccc(-c2nn(-c3ccccc3)cc2/C=C2\\SC(=S)N(CC(=O)O)C2=O)c1", "activity change, negative = inhibition": 52.5}, {"compound": "CCOc1ccc(S(=O)(=O)Nc2nccs2)cc1", "activity change, negative = inhibition": 35.4}, {"compound": "Cc1ccc(OS(=O)Nc2cccc3nccnc23)cc1", "note": "(stereo not given)", "activity change, negative = inhibition": 34.3}, {"compound": "Cc1ccc(N(C(=O)c2ccc(CN3CCOCC3)o2)C(C(=O)NCCC(C)C)c2cccs2)c(C)c1", "note": "(stereo not given)", "activity change, negative = inhibition": 33.7}, {"compound": "Cn1ncc(N2CCN(S(=O)(=O)c3ccc(Br)cc3)CC2)c(Cl)c1=O", "activity change, negative = inhibition": 58.5}, {"compound": "CCS(=O)(=O)Nc1ccc(C2=NN(C(C)=O)C(c3cccs3)C2)cc1", "note": "(stereo not given)", "activity change, negative = inhibition": 97.2}, {"compound": "CC(C)(C)c1ccc(C(=O)NCCn2c(N)c(C#N)c3nc4ccccc4nc32)cc1", "activity change, negative = inhibition": 33.8}, {"compound": "COc1cc(/C=N\\Nc2nc(-c3cccs3)c(NC(C)=O)s2)ccc1O", "activity change, negative = inhibition": 67.4}, {"compound": "O=C(NCc1cccs1)C1CCN(S(=O)(=O)c2ccc(Cl)cc2)CC1", "activity change, negative = inhibition": 64.3}, {"compound": "Cc1cnc(C(=O)N2CCCC(C(=O)c3ccc(C(F)(F)F)cc3)C2)cn1", "note": "(stereo not given)", "activity change, negative = inhibition": 36.7}, {"compound": "COC(=O)c1[nH]c2ccccc2c1NC(=O)CN1CCCc2ccccc21", "activity change, negative = inhibition": 103}, {"compound": "CC(=O)c1c(C)[nH]c(C(=O)Nc2cc(S(=O)(=O)N(C)C)ccc2C)c1C", "activity change, negative = inhibition": 72.8}, {"compound": "CCc1nnc(NC(=O)CSc2nc3c(c(=O)n2-c2ccccc2OC)SCC3)s1", "activity change, negative = inhibition": 30.9}, {"compound": "O=C(c1c(F)cccc1Cl)N1CCN(S(=O)(=O)c2ccc3c(c2)OCCCO3)CC1", "activity change, negative = inhibition": 55.2}, {"compound": "Cc1coc2c(O)cc3c(c12)OC1(N2CCCCC2)C(=O)NCCCC31", "note": "(stereo not given)", "activity change, negative = inhibition": 59.5}, {"compound": "Cc1ccc2c(Cl)c(C(=O)NCCCn3ccnc3)sc2c1", "activity change, negative = inhibition": 36.4}, {"compound": "O=C(/C=C/c1ccc(Cl)cc1Cl)c1cccnc1", "activity change, negative = inhibition": 30.2}, {"compound": "C=C(C)C(=O)O[C@H]1C/C(C)=C\\C(=O)/C=C(\\C)[C@H](O)[C@@H]2OC(=O)C(=C)[C@@H]21", "activity change, negative = inhibition": 45.7}, {"compound": "CN(C)S(=O)(=O)c1ccc(NC(=O)COC(=O)c2n[nH]c3ccccc23)cc1", "activity change, negative = inhibition": 38.3}, {"compound": "CC(=O)c1cc(C#N)c(SCC(=O)Nc2nccs2)nc1C", "activity change, negative = inhibition": 86.5}, {"compound": "O=c1[nH]c(-c2cccs2)nc2ccccc12", "activity change, negative = inhibition": -18.3}, {"compound": "COc1ccc(C(=O)/C=C/Nc2ccccn2)cc1", "Potency": "15.8 µM (active)"}, {"compound": "N#Cc1nc(Cc2ccccc2)oc1NCCc1ccccc1", "activity change, negative = inhibition": 30.3}, {"compound": "O=C(CSc1nnc(-c2ccc([N+](=O)[O-])cc2)o1)Nc1ccccn1", "activity change, negative = inhibition": 38.2}, {"compound": "O=C(N/N=C/c1ccc(O)c(O)c1)C1c2ccccc2Oc2ccccc21", "activity change, negative = inhibition": 59.5}, {"compound": "Cc1cccc(CSc2nc3c(c(=O)n2C)SCC3)c1", "activity change, negative = inhibition": 61.3}, {"compound": "CN1CCCN(S(=O)(=O)c2ccc3c(c2)OCCO3)CC1", "activity change, negative = inhibition": 99.8}, {"compound": "C/C=C\\C=C\\C(=O)N1CC2(CC(c3cccc(NC(=O)/C(C)=C\\C)c3)=NO2)C[C@H]1C(N)=O", "note": "(stereo not given in full)", "activity change, negative = inhibition": 94.1}, {"compound": "CC1=C/C(=N\\OS(=O)(=O)c2ccccc2)C=CC1=O", "activity change, negative = inhibition": 9.56}, {"compound": "O=S(=O)(c1ccc2ccccc2c1)N1CCN(S(=O)(=O)N2CCOCC2)CC1", "activity change, negative = inhibition": 35.8}, {"compound": "c1cc(-n2cnnn2)ccc1NC1=NCCC1", "activity change, negative = inhibition": 65.9}]}]}
